Reference: the supplement of paper PMC13380429

Key:
[1] = system: Vero E6 infected with SARS-CoV-2; assay: morphology score (similarity to uninfected cells); higher = more like uninfected cells; details: 24 h
[2] = system: Vero E6 infected with SARS-CoV-2; assay: SARS-CoV-2 infection rate relative to infected DMSO; higher = more infection, active = 60 or less; details: 24 h

CC(C)COC(=O)c1ccc(N)cc1 [isobutamben] (10 µM)
morphology score [1]: 0.0167
SARS-CoV-2 infection rate [2]: 106% (inactive)

Cc1ccc(CCCO)c(NCc2ccc3nc(NCCCN4CCOCC4)n(Cc4nc(C)ccc4O)c3c2)c1 (10 µM)
morphology score [1]: 0.227
SARS-CoV-2 infection rate [2]: 96.5% (inactive)

CCCCC(=O)O[C@]1(C(=O)CO)[C@@H](C)C[C@H]2[C@@H]3CCC4=CC(=O)C=C[C@]4(C)[C@@]3(F)[C@@H](O)C[C@@]21C (10 µM)
morphology score [1]: -0.0636
SARS-CoV-2 infection rate [2]: 112% (inactive)

FC(F)(F)c1cc(NC(=S)Nc2ccc(Br)cc2-c2nnn[nH]2)cc(C(F)(F)F)c1 (10 µM)
morphology score [1]: 0.0928
SARS-CoV-2 infection rate [2]: 98% (inactive)

CO[C@H]1CC[C@H](N2C(=O)CNc3ncc(-c4ccc(C(C)(C)O)nc4)nc32)CC1 (0.833333 µM)
morphology score [1]: 0.21
SARS-CoV-2 infection rate [2]: 82.5% (inactive)

O=C(O)CC(S)C(=O)O (stereo unspecified) [mercaptosuccinic-acid] (10 µM)
morphology score [1]: -0.089
SARS-CoV-2 infection rate [2]: 108% (inactive)

O=C1Cc2c([nH]c3ccc(Br)cc23)-c2ccccc2N1 [kenpaullone] (10 µM)
morphology score [1]: 0.533
SARS-CoV-2 infection rate [2]: 69.5% (inactive)

COc1ccc2c(NC(=O)Nc3cccc(C(F)(F)F)n3)ccnc2c1 (10 µM)
morphology score [1]: -0.049
SARS-CoV-2 infection rate [2]: 101% (inactive)

CCCN(CCC)C(=O)C1=Cc2ccc(-c3ccc(C(=O)N4CCCC4)cc3)cc2N=C(N)C1 [motolimod] (10 µM)
morphology score [1]: 0.14
SARS-CoV-2 infection rate [2]: 93% (inactive)

Cc1ncc(CN2CC=C(c3ccccc3)CC2)c(N)n1 (10 µM)
morphology score [1]: 0.0617
SARS-CoV-2 infection rate [2]: 108% (inactive)

OCCCCO [1,4-butanediol] (10 µM)
morphology score [1]: 0.0223
SARS-CoV-2 infection rate [2]: 105% (inactive)

O=C(O)c1cc(/N=N/c2ccc(S(=O)(=O)Nc3ccccn3)cc2)ccc1O [sulfasalazine] (10 µM)
morphology score [1]: 0.0447
SARS-CoV-2 infection rate [2]: 105% (inactive)

CSc1ccc(C(=O)c2[nH]c(=O)[nH]c2C)cc1 [enoximone] (10 µM)
morphology score [1]: 0.104
SARS-CoV-2 infection rate [2]: 88.5% (inactive)
